The source made the active and inactive calls. Rule for the calls: active = hit-call score of the fitted dose curve at least 0.9, where 1 is the maximum; inactive = score below 0.9.
Read-out: Tumor necrosis factor receptor superfamily member 6 (Homo sapiens) (UniProt P25445)
Assay: LTEA_HepaRG_FAS: Life Technologies and Expression Analysis (LTEA) Assay for Fas cell surface death receptor (FAS) using HepaRG (AID 2283447)
Settings: mRNA level, 48 h; actives raise or lower the signal
How it was run: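 FAS transcript level was measured by TaqMan qRT-PCR against three housekeeping genes after 48 h chemical exposure. Cells were HepaRG, 0.5% DMSO vehicle, with a top concentration of 100 uM and half-log dilutions over eight points, in duplicate.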

| SMILES | outcome | AC50 |
| --- | --- | --- |
| CCCOC(=O)c1ccc(O)cc1 | inactive | – |
| C#C[C@]1(O)CC[C@H]2[C@@H]3CCC4=CC(=O)CC[C@@H]4[C@H]3CC[C@@]21C | inactive | – |
| COC(=O)CCCCC(=O)OC | inactive | – |
| CCOC(=O)CC(O)(CC(=O)OCC)C(=O)OCC | inactive | – |
| C[C@@H]1C[C@H]2[C@@H]3CCC4=CC(=O)C=C[C@]4(C)[C@@]3(F)[C@@H](O)C[C@]2(C)[C@@]1(O)C(=O)COP(=O)(O)O | inactive | – |
| CC[C@H](C)[C@@H](C(=O)O)n1sc2ccccc2c1=O | inactive | – |
| CC#C[C@]1(O)CC[C@H]2[C@@H]3CCC4=CC(=O)CCC4=C3[C@@H](c3ccc(N(C)C)cc3)C[C@@]21C | – | 22 µM (active) |
| NC(=O)N(O)[C@@H]1C=C[C@H](Oc2cccc(Oc3ccc(F)cc3)c2)C1 | – | 67.2 µM (active) |
| O=c1c(-c2ccc(O)cc2)coc2cc(O)ccc12 | inactive | – |
| c1ccc2cc3c(ccc4ccccc43)cc2c1 | inactive | – |
| O=[N+]([O-])c1ccc(O)cc1 | inactive | – |
| O=C(OCCOCCOC(=O)c1ccccc1)c1ccccc1 | inactive | – |
| CN1CCC[C@H]1c1cccnc1 | inactive | – |
| OC1CCC(C2CCCCC2)CC1 (stereo unspecified) | inactive | – |
| CCCCC(CC)COC(=O)CCCCC(=O)OCc1ccccc1 (stereo unspecified) | inactive | – |
| Oc1cccc(O)c1 | inactive | – |

| SMILES | outcome | AC50 |
| --- | --- | --- |
| Nc1cccc2c(N)cccc12 | inactive | – |
| CC(C)(C)c1ccc(O)c(C(C)(C)C)c1 | inactive | – |
| Cc1oc(-c2ccccc2)nc1CCOc1ccc(C[C@H](Nc2ccccc2C(=O)c2ccccc2)C(=O)O)cc1 | – | 92.4 µM (active) |
| O=C(O)c1ccccc1C(c1ccc(O)cc1)c1ccc(O)cc1 | inactive | – |
| CCc1ccc(CCOc2ccc(CC3SC(=O)NC3=O)cc2)nc1 (stereo unspecified) | inactive | – |
| CCCCCCCCCCCCCCCS(=O)(=O)Oc1ccccc1 | inactive | – |
| CC1=C(/C=C/C(C)=C/C=C/C(C)=C/C(=O)O)C(C)(C)CCC1 | inactive | – |
| O=C(O)Cc1cc(I)c(Oc2cc(I)c(O)c(I)c2)c(I)c1 | inactive | – |
| c1ccc2c(c1)ccc1ccccc12 | inactive | – |
| CCc1nn(C2CCCCC2)c2cc(C3(C#N)CCC(C(=O)O)CC3)ccc12 (stereo unspecified) | – | 31.1 µM (active) |
| CN1CCN(c2ccccc2/C=C2\SCCN(c3ccc(Cl)c(Cl)c3)C2=O)CC1 | inactive | – |
| CCCCCCCCC(=O)O | inactive | – |
| Oc1cc2ccccc2c2ccccc12 | inactive | – |
| CCC(=C(c1ccc(O)cc1)c1ccc(OCCN(C)C)cc1)c1ccccc1 | inactive | – |
| COc1ccc([N+](=O)[O-])cc1N | inactive | – |
